p53null 32C tox = kills p53 null cells at the permissive temperature. H1299-neo p53 null cells, ATP luminescence, 24 h, 32C. Potency, µM (top dose mostly 46.1 µM), inactives show top-dose activity change, negative = cytotoxicity, most hits filed as cytotoxic. actives 0.62% (n = 55,000);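 note: potency is the fitted concentration of half-maximal effect; 0% = DMSO only and -100% = full killing by 100 µM tamoxifen; nearly all actives have a fitted effect of over 55% in size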
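Cells lacking p53 (H1299-neo) are plated at 600 per well and allowed to settle overnight at 37C. Test compounds (up to 46 uM) are added and held 24 hours at 32C, then ATP is quantified by luminescence.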
p53null 39C kill = selectivity test: cytotoxicity in p53 null cells, nonpermissive temperature. actives 0.97% (n = 55,000). Potency, µM (series often up to 46.1 µM), without a hit: at the highest dose activity, negative = cell killing, hits mostly cytotoxic. H1299 p53-null (neo) cells, 39C, ATPlite viability, 24 h;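 note: potency is the fitted concentration of half-maximal effect; 0% = DMSO only and -100% = full killing by 100 µM tamoxifen; nearly all actives have a fitted effect of over 50% in size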
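Concentration-response (up to 46 uM) was run for 24 h at the nonpermissive 39C on H1299-p53A138V or H1299-neo cells. ATP content was measured with ATPlite luminescence. AC50 values were Hill-modeled after normalizing between DMSO and 100 uM tamoxifen killing.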
S16 viability = S16 Schwann cell cytotoxicity; actives 0.48% (n = 43,000); S16 Pmp22-F2sN Schwann cells viability, CellTiter-Glo, 24 h; AID 1508642; Potency, µM (doses to about 57.5 µM), without a hit: top-dose activity change, negative = cytotoxicity, actives largely listed as cytotoxic; note: potency is the fitted concentration of half-maximal effect; % is set by controls: 0 for no effect and ±100 for the full control effect; nearly all actives have a fitted effect of over 65% in size
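CellTiter-Glo counter-screen, qHTS, 1536-well. Cells: S16(c9) Pmp22-F2sN, 500-1,000/well in DMEM + 10% FBS. Cpd 23 nL pin transfer, 24 h, 37C/5% CO2. Read: luminescence, CCD imager.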
mTORC1 inh = inhibitors of mTORC1 signaling in Tsc2-/- p53-/- MEF cells; Potency, µM (top dose mostly 38.3 µM), for the others: at the top dose activity change, negative = inhibition, actives largely listed as inhibitors; Tsc2-/- p53-/- MEF, phospho-rpS6 immunofluorescence/PI, 24 h; AID 493208; actives 0.78% (n = 44,000);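 note: potency is the fitted concentration of half-maximal effect; plate controls were DMSO for no effect and rapamycin for full effect; nearly all actives have a fitted effect of over 50% in size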
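Cell-based qHTS: Tsc2-/- p53-/- MEF, 24 h cpd, 37 °C; fix/perm, anti-phospho-S6 Alexa-488 + PI; Acumen 488 nm scan; pS6/PI ratio, % positive cells; rapamycin 7.5 nM = inhibition ref; PI count = viability.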
PMP22 txn = modulates PMP22 transcription in S16 Schwann cells. S16 Pmp22-F2sN Schwann cells, FLuc/NLuc coincidence luminescence, 24 h. Potency, µM (top dose mostly 57.5 µM), for the others: top-dose activity change, negative = inhibition, actives largely listed as inhibitors. actives 2% (n = 43,000); active = clear falling dose curves in both reporters; inconclusive = both reporters move, but less clearly or upward; inactive = either reporter flat; the % is the NLuc reporter signal; note: potency is the fitted concentration of half-maximal effect; % is set by controls: 0 for no effect and ±100 for the full control effect
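qHTS, 1536-well. Cells seeded, compounds added by pin tool, 24 h 37C. Nano-Glo reagent 1 (lysis/FLuc), 10 min RT, read; Stop&Glo, 10 min RT, read NLuc.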
GALC G270D up = enhancers of human galactocerebrosidase G270D mutant activity in cells; Potency, µM (top dose mostly 57.5 µM), most hits filed as activators; actives 0.1% (n = 45,000); 145M-Twi-hGALC-G270D cells (Twitcher mouse brain line with human GALC G270D), HMU-beta-Gal fluorescence, 48 h; AID 1159614; P54803; note: potency is the fitted concentration of half-maximal effect; 0% is about no effect; nearly all actives have a fitted effect of over 65% in size
Target sequence (P54803 whole entry G286D): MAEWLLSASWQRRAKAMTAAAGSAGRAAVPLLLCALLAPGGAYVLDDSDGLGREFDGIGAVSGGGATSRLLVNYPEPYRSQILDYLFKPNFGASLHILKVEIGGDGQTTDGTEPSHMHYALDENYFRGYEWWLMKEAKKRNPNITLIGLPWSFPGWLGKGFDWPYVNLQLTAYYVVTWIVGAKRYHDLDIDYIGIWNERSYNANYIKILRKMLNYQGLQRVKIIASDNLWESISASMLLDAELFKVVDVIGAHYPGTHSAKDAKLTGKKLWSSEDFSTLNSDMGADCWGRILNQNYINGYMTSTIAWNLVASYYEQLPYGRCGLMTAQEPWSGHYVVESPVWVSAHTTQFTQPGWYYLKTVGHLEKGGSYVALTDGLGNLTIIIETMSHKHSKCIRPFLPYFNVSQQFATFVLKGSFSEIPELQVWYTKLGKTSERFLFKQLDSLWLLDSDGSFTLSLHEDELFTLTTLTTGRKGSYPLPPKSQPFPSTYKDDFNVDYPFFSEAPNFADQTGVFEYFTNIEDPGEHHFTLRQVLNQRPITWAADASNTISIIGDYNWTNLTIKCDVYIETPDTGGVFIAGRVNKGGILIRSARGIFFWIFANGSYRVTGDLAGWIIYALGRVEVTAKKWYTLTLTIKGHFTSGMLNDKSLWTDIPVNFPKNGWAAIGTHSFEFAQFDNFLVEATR
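Mutant human GALC (G270D), stably expressed in a Twitcher mouse brain cell line lacking endogenous GALC, is measured in live-treated cells via 6-hexadecanoylamino-4-methylumbelliferyl-β-galactoside hydrolysis (0.1 mM final, pH 5.2) with fluorescent detection.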
NLuc sat counter = inhibits NanoLuc at saturating substrate, PMP22 counter-screen; AID 1508638; actives 4% (n = 690); Secreted NLuc enzyme (filtered S16 cell medium), Nano-Glo luminescence; shares compounds with PMP22 txn; Potency, µM (doses to about 57.5 µM), for the others: at the top dose activity change, negative = inhibition, actives largely listed as inhibitors; note: potency is the fitted concentration of half-maximal effect; % is set by controls: 0 for no effect and ±100 for the full control effect
NLuc Km counter = counter-screen for PMP22 expression modulators: NanoLuc inhibition at Km; shares compounds with PMP22 txn; secreted NLuc enzyme, coelenterazine luminescence, Km conditions; Potency, µM (titrated, usually from 57.5 µM), inactives show top-dose activity change, negative = inhibition, most hits filed as inhibitors; actives 5% (n = 690); AID 1508639; note: potency is the fitted concentration of half-maximal effect; % is set by controls: 0 for no effect and ±100 for the full control effect
FLuc counter = counter-screen for PMP22 expression modulators: firefly luciferase inhibition; shares compounds with PMP22 txn; purified P. pyralis FLuc, luminescence, 10 min; Potency, µM (titrated, usually from 57.5 µM), without a hit: at the top dose activity, negative = inhibition, actives largely listed as inhibitors; 690 tested, under 10 active; AID 1508640; note: % of control where 0% means no effect
S16 viab conf = confirmation of cytotoxicity in S16 Pmp22-F2sN Schwann cells (luciferase reporters placed in the Pmp22 gene); shares compounds with PMP22 txn; S16 Schwann cells viability, CellTiter-Glo ATP luminescence, 24 h; Potency, µM (titrated, usually from 57.5 µM), for inactives: at the highest dose activity change, negative = viability loss, actives largely listed as cytotoxic; actives 7% (n = 690); AID 1508641; note: potency is the fitted concentration of half-maximal effect; % is set by controls: 0 for no effect and ±100 for the full control effect
PMP22 txn cnf = confirmation of modulators of PMP22 gene transcription in S16 cells; shares compounds with PMP22 txn; S16 Schwann cells Pmp22-F2sN, dual luciferase, 24 h; Potency, µM (doses to about 57.5 µM), inactives show at the top dose activity change, negative = inhibition, most hits filed as inhibitors; actives 22% (n = 690); AID 1508646; active = clear falling dose curves in both reporters; inconclusive = both reporters move, but less clearly or upward; inactive = either reporter flat; the % is the FLuc reporter signal; note: potency is the fitted concentration of half-maximal effect
PMP22 HiBiT cnf = confirmation of modulators of rat PMP22 protein expression; S16 Schwann cells Pmp22-HiBiT, luminescence, 48 h; AID 1508647; Potency, µM (top dose mostly 27.9 µM), for inactives: top-dose activity change, negative = inhibition, actives largely listed as inhibitors; shares compounds with PMP22 txn; 95 tested, under 10 active
* marks the source's active call; other numbers are inactive results; i = inactive; ? = inconclusive; / = no result shown. Most compounds without a hit are left out; they make up all but 3% or so of the library. Unless noted, calls come from the whole dose curve; as a rule, active = well fitted curve in the direction sought with a large enough effect; inconclusive = small, poorly fitted or top-dose-only effect, or another doubt; inactive = no such curve, though single readings can be large; an effect the other way counts as inactive or inconclusive.

SMILES	p53null 32C tox	p53null 39C kill	S16 viability	mTORC1 inh	PMP22 txn	GALC G270D up	others
Cc1ccc(NC(=O)N(Cc2ccc3c(c2)OCO3)C2CCN(Cc3ccccc3)CC2)cc1Cl	3%	-24%	?	0%	?	i
COC(=O)C1CN(C#N)N(c2ccc(Cl)cc2)C12c1ccccc1-c1ccccc12 (stereo not drawn)	8.9µM*	?	/	/	/	/
Cc1oc(-c2cccc(Cl)c2)nc1CN1CCC(C(=O)NCCCN2CCN(c3cccc(Cl)c3)CC2)CC1	-5%	?	?	0%	12µM*	i	NLuc sat counter=?;NLuc Km counter=?;FLuc counter=4%;S16 viab conf=27µM*;PMP22 txn cnf=?
CC1COC2(c3ccccc3Cl)c3cc(Cl)ccc3NC(=O)CN12 (stereo not drawn)	/	/	/	/	/	i
COc1ccc(Cl)cc1NC(=O)CN1C(=O)CN=C(c2ccccc2)c2cc(Cl)ccc21	30%	13%	-3%	0%	?	i
COc1ccc(CNC(=O)Cn2c(SCC(=O)Nc3ccc(C)c(C)c3)nc3ccccc32)cc1	?	?	-29%	16µM*	?	i
Cc1cccc(OCC(=O)N2CCN(Cc3cc(=O)n4nc(-c5ccccc5Cl)sc4n3)CC2)c1	2%	-4%	12%	0%	-12%	i
Cc1nn2c(=O)cc(COC(=O)c3ccccc3NC(=O)c3cccs3)nc2s1	-2%	?	-8%	0%	7.1µM*	i	NLuc sat counter=-4%;NLuc Km counter=2%;FLuc counter=-3%;S16 viab conf=9%;PMP22 txn cnf=32%
CCCc1cc(N2CCN(c3cccc(C)c3C)CC2)n2cnnc2n1	2%	2%	?	4%	-11%	i
COc1cccc(-n2c(SCC(=O)c3ccc(Cl)cc3)nc3c([nH]c4ccccc43)c2=O)c1	?	18%	?	-5%	10µM*	i	NLuc sat counter=1%;NLuc Km counter=4%;FLuc counter=-6%;S16 viab conf=?;PMP22 txn cnf=11µM*;PMP22 HiBiT cnf=-16%
CC(=O)c1ccc(NC(=O)c2sc3nc4c(cc3c2N)N2CCC4CC2)cc1	?	-27%	-5%	0%	?	i
COc1ccc(N2CCN(C(=O)C3CCCN(S(=O)(=O)c4ccc5c(c4)CCCN5C(C)=O)C3)CC2)cc1 (stereo not drawn)	2%	-11%	?	7.4µM*	14µM*	i
Cc1ccc(CNC(=O)c2ccc(Nc3nc4ccccc4n4nnnc34)cc2)cc1	3%	-7%	?	?	8µM*	i	NLuc sat counter=-5%;NLuc Km counter=-1%;FLuc counter=-15%;S16 viab conf=?;PMP22 txn cnf=9.9µM*;PMP22 HiBiT cnf=?
Fc1cccc(C2NCCc3[nH]cnc32)c1 (stereo not drawn)	5%	/	/	/	/	/
N#Cc1cc2c(nc1SCC(=O)Nc1cccc(F)c1)C1CCN2CC1	-5%	-20%	-16%	4%	-20%	i
CCn1nc(-c2ccccc2)nc2c(=O)n(C)c(=O)nc1-2	3.5µM*	18%	/	/	/	/
Cc1ccc(NC(=O)CSc2nc(-c3ccco3)cc(C(F)(F)F)n2)c(C)c1	23%	?	?	0.83µM*	?	i
Cc1ccccc1Cn1cccc(C(=O)Nc2nc3ccccc3s2)c1=O	10µM*	14%	0%	0%	-13%	i
Cc1ccc(NC(=O)N(Cc2ccc3c(c2)OCO3)C2CCN(Cc3ccccc3)CC2)cc1C	-5%	-24%	?	?	14µM*	i	NLuc sat counter=-12%;NLuc Km counter=?;FLuc counter=-2%;S16 viab conf=?;PMP22 txn cnf=?
COc1ccc(NS(=O)(=O)c2ccc3c(c2)CCCN3C(=O)C2CCC2)cc1OC	-1%	13%	?	?	?	i
COc1ccc(NC(=O)c2ccco2)cc1NC(=O)COc1cc(C)cc(C)c1	-18%	?	0%	-7%	?	i
O=C(c1ccccc1)c1ccc2nc(N3CCN(c4ccc(F)cc4)CC3)c3nncn3c2c1	5%	-20%	16%	4.1µM*	?	i
Cc1nc2c(=O)n(C)c(=O)nc-2n(C)n1	1.3µM*	3.2µM*	/	/	/	/
O=C(Nc1ccc(Cl)c(C(F)(F)F)c1)c1ccc2c(c1)CCN2S(=O)(=O)c1ccccc1	16%	-2%	22µM*	8.3µM*	?	i
Cc1ccc(S(=O)(=O)c2nnn3c2nc(N2CCC(C(N)=O)CC2)c2cc(Cl)ccc23)cc1C	11%	?	?	1%	16µM*	i
CC(C)=CC1C(C(=O)OCN2C(=O)C3=C(CCCC3)C2=O)C1(C)C (stereo not drawn)	/	/	/	/	/	i
COc1cccc(-n2c(/C=C\c3ccc(Cl)cc3)nc3ccccc3c2=O)c1	19%	38%	2%	10%	?	i
O=C(NCCc1ccc(Cl)cc1)c1ccc(Nc2nc3ccccc3n3nnnc23)cc1	-24%	-16%	?	?	?	i
